Assay outcomes: PubChem, National Center for Advancing Translational Sciences (NCATS)
Most compounds without a hit are left out; they make up all but 1.3% or so of the library.
PKM2 activator: qHTS Assay for Activators of Human Muscle isoform 2 Pyruvate Kinase; Potency, µM (highest dose often 57.5 µM), most hits filed as activators; actives 0.34% (n = 260,000); purified PKM2, Kinase-Glo ATP luminescence, activation; response scale: 0% is enzyme alone, no compound; active = well fitted activation curve with a large enough effect; inconclusive = small, poorly fitted or top-dose-only effect; inactive = no such curve, though single readings can be large or run the other way; note: nearly all actives have a fitted effect of over 55% in size
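hPK-M2, >95% pure; 0.1 mM ADP / 0.5 mM PEP final; imidazole pH7.2 buffer w/ 7 mM MgCl2, 50 mM KCl; 1 h RT; Kinase-Glo lum. Intermediate enzyme activity for dual inhibitor/activator qHTS.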
BRCA1 expr act: qHTS Assay to Identify Small Molecule Activators of BRCA1 Expression | AID 624202, 2012 | actives 1.1% (n = 380,000) | Potency, µM (top dose mostly 46.1 µM), usual class: activators | MCF7-BRCA1-FFLuc reporter, luminescence, 48 h; response scale: scaled: vehicle 0%, 10 µM genistein 100%; active = well fitted activation curve with a large enough effect; inconclusive = small, poorly fitted or top-dose-only effect; inactive = no such curve, though single readings can be large or run the other way; note: nearly all actives have a fitted effect of over 80% in size
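48 h compound treatment of MCF7-BRCA1-FFLuc cells (phenol-red free MEM, 37 °C), then 15 min with luciferase substrate and luminescence imaging.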
PTAP TSG101 blk: qHTS Assay for Iinhibitors of HIV-1 Budding by Blocking the Interaction of PTAP/TSG101; Tumor susceptibility gene 101 protein (Homo sapiens), Q99816; Fluorescence polarization, FITC-PTAP peptide / Tsg101 binding; Potency, µM (doses to about 115 µM), actives largely listed as inhibitors; 340,000 tested, under 10 active; active = well fitted inhibition curve with a large enough effect in the main read-out, with a control signal flat, not every such curve was filed as active; inconclusive = small, poorly fitted or top-dose-only effect, or effect the other way, or a change in a side signal; inactive = no such curve, though single readings can be large or run the other way
Target sequence (Q99816 whole entry, looked up): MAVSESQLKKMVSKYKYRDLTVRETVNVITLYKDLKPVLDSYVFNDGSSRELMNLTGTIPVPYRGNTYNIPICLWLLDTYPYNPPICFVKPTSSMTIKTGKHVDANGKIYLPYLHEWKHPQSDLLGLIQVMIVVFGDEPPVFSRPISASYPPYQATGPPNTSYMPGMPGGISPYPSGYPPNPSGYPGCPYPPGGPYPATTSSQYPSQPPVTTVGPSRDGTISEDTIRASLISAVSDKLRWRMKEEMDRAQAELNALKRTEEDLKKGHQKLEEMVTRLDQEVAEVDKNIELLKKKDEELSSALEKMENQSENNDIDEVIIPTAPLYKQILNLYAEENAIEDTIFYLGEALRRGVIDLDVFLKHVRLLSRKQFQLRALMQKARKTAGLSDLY
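Tsg101 binding domain (10 uM final) was mixed with compound and a FITC-labeled PTAP peptide (50 nM final) in HEPES pH 7.5 buffer with NaCl, Tween 20, EDTA and TCEP; fluorescence polarization was read after 20 min at r.t.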
IL-2 act: qHTS of IL-2 Activators; IL-2 activation reporter assay, cell-based qHTS; stimulated with anti-CD3/CD4/CD28 beads; in transgenic mouse T cells; activation, % (series mostly up to about 46 µM); actives 0.065% (n = 360,000); AID 652025, 2013
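Unstimulated transgenic mouse T cells preincubated 60 min with compound, then stimulated with anti-CD3/anti-CD4-coated beads plus anti-CD28 for 18 h at 37 degrees C. IL-2 response read as EGFP and DsRed fluorescence by plate cytometry.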
TRPML1 agonist: qHTS for Agonists of the Human Mucolipin Transient Receptor Potential 1 (TRPML1); actives 0.12% (n = 410,000); TRPML1-expressing cells, Ca2+ dye fluorescence, FDSS; AID 624414, 2012; Mucolipin-1 (Homo sapiens), Q9GZU1; activation, % (no concentration beside the values)
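Kinetic FDSS Ca2+ read in Tet-induced TRPML1-DL cells (ABD Ca8 dye plus quencher, 45-90 min RT loading): baseline, then compound, then 110 s agonist window; EC80 agonist 54-4 at 4uM final added afterwards for a 110 s antagonist window.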
TRPML1 blocker: qHTS for Inhibitors of the Human Mucolipin Transient Receptor Potential 1 (TRPML1). TRPML1-inducible cells, Ca2+ dye fluorescence, FDSS; active compounds read low; inhibition of EC80 agonist-evoked calcium signal. Mucolipin-1 (Homo sapiens), Q9GZU1. actives 0.02% (n = 390,000). activity change, negative = inhibition, % (concentration not given with the values); in the data active = activity change below about -50%; inconclusive = between about -30% and that limit;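 note: stimulus is agonist 54-4 at its EC80 concentration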
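Tet-induced TRPML1-DL cells loaded with Ca8 no-wash calcium dye were read kinetically on FDSS. Compound addition was followed by EC80 agonist 54-4 (4 uM final); inhibition was read over 110 s.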
A number is an active result; n = inactive; u = inconclusive; x = no result given. Cut-off read from the data, not from the text of the source, unless noted: active = activation above about 50%; inconclusive = mostly about 30% to 49%; inactive = weaker than that.

SMILES	PKM2 activator	BRCA1 expr act	PTAP TSG101 blk	IL-2 act	TRPML1 agonist	TRPML1 blocker
O=C(Nc1cccc(F)c1)Nc1ccc2c(c1)OCO2	n	u	n	n	n	n
Cn1c(CNc2nc3ccccc3n2C)nc2ccccc21	n	10µM	n	n	n	n
COC(=O)C[C@H]1c2ccccc2S(=O)(=O)N1c1ccc(N(C)C)cc1	x	x	x	x	n	x
COc1ccc(C(=O)/C=C/c2ccc(N(C)C)cc2)c(OC)c1	n	n	u	n	128	n
O=C1c2ccccc2S(=O)(=O)c2cc(C(=O)N(c3ccccn3)c3ccccn3)ccc21	n	n	n	n	64	n
CC12CCC(C(=O)Nc3nc4ccc(Br)cc4s3)(OC1=O)C2(C)C (stereo not given)	n	8.9µM	n	n	n	n
Cc1ccc(C)c(-n2nnnc2SCC(=O)c2ccc3c(c2)NC(=O)CO3)c1	14.1µM	n	n	n	n	n
COc1cccc(/C=C/c2onc(C)c2S(=O)(=O)N2CCC(C(=O)N3CCCCC3)CC2)c1	x	x	x	x	n	n
Cc1ccc(C)n1-n1cnc2sc(-c3ccccc3)cc2c1=O	n	n	n	n	n	n
COc1cc(NC(=O)c2cccc3c2C(=O)N(C2CCCCC2)C3)cc(OC)c1	x	n	x	x	n	n
Cc1occc1C(=O)NCCCCNC(=O)c1ccoc1C	n	n	n	n	n	n
Cn1c(SCc2ccc(C#N)cc2Cl)nc2ccccc21	n	4.5µM	n	n	n	n
Cc1cc(C)cc(-n2nnc3ccccc3c2=O)c1	x	n	x	n	n	n
CNc1nc(NCc2ccco2)c2ccccc2n1	x	n	x	x	70	x
N/C(=N\OC(=O)COc1ccccc1)c1ccccn1	n	13µM	n	n	n	n
Cn1cc(/C=C/c2cc[n+](C)cc2)c2cc(F)ccc21	x	n	u	206	n	n
CN(C)S(=O)(=O)c1ccc(C(=O)Nc2ccc3ncccc3c2)cc1	n	12.6µM	n	n	n	n
CC(/C=C/c1ccc2c(c1)OCO2)=N\NC(=O)c1cccc([N+](=O)[O-])c1	n	n	n	n	n	n
C=C[C@@H]1c2cc(C)ccc2N(S(=O)(=O)c2ccc(C)cc2)[C@H](c2ccccc2)C1(C#N)C#N	x	n	n	n	n	u
C/C(=N\NC(=O)c1ccccc1N)c1ccc(NC(=O)Cc2ccccc2)cc1	n	n	n	n	n	n
CC(=O)C1=C(NC(=O)c2ccc(F)cc2)CC2C1C2(C)C (stereo not given)	n	n	n	n	n	n
Cc1cccc(-c2ncc(S(=O)(=O)C(C)(C)C)c(N)n2)c1	n	5µM	n	n	u	n
Cc1nn2c(-c3ccco3)ccnc2c1-c1ccc(F)cc1	x	n	x	x	n	n
O=C(Nc1nccs1)c1cc(-c2ccccn2)nc2c(Cl)cccc12	n	n	n	n	n	n
O=S(=O)(c1cnc2ccccc2c1)N1CCN(c2nc(-c3cccs3)nc3ccccc23)CC1	x	n	x	x	n	x
SMILES	PKM2 activator	BRCA1 expr act	PTAP TSG101 blk	IL-2 act	TRPML1 agonist	TRPML1 blocker
CCCC[n+]1c(/C=C/c2ccc(N(C)C)cc2)sc2ccccc21	x	n	x	x	n	x
COc1ccccc1C(c1nnnn1C(C)(C)C)N1CCN(C(=O)c2ccco2)CC1 (stereo not given)	n	n	n	n	n	n
CC1CCN(C(=O)CSCc2ccc(Cl)cc2)CC1	n	2.82µM	n	n	n	n
CC(C)(C)c1ccc(Cn2cnc3c(cnn3C(C)(C)C)c2=O)cc1	x	x	x	x	n	n
COc1ccc(/C=C/C(=O)c2c(O)cc(C)oc2=O)c(OC)c1	n	u	u	172.1	n	n
CC1=CC(=O)C(C(C)C)=C/C1=N/OS(=O)(=O)c1ccccc1	n	n	n	n	50.2	n
Cc1ccc(-c2cc(C(=O)NCc3cccnc3)no2)cc1	n	u	n	n	n	n
CCOc1ccccc1NC(=O)c1nn(-c2ccc(C)cc2)c(=O)n(C)c1=O	x	x	x	x	n	n
